We go through two compounds from PubChem BioAssay AID2283197 (EPA ToxCast).

The target of this assay is human Protein Kinase D2 (PKD2), PRKD2 (gene 25865) (UniProt Q9BZL6). The assay is described as follows: NVS_ENZ_hPKD2: NovaScreen (NVS) Enzymatic Assay for human Protein Kinase D2 (PKD2). On the procedure:
NVS_ENZ_hPKD2 is a biochemical, single-readout assay that uses extracted gene-proteins in a cell-free assay. Measurements were taken 1 hour after chemical dosing in a 384-well plate.NVS_ENZ_hPKD2 is one of one assay component(s) measured or calculated from the NVS_ENZ_hPKD2 assay. It is designed to make measurements of enzyme activity, a form of enzyme reporter, as detected with fluorescence intensity signals by Fluorescence and electrophoretic mobility shift technology.Data from the assay component NVS_ENZ_hPKD2 was analyzed into 1 assay endpoint. This assay endpoint, NVS_ENZ_hPKD2, was analyzed in the positive analysis fitting direction relative to DMSO as the negative control and baseline of activity. Using a type of enzyme reporter, loss-of-signal activity can be used to understand changes in the enzymatic activity as they relate to the gene PRKD2. Furthermore, this assay endpoint can be referred to as a primary readout, because this assay has produced multiple assay endpoints where this one serves a enzymatic activity function. To generalize the intended target to other relatable targets, this assay endpoint is annotated to the kinase intended target family, where the subfamily is serine/threonine kinase. […]

Calls of active or inactive are those of the source. How the source made its calls: active means hit-call score of the fitted dose curve at least 0.9, where 1 is the maximum; inactive means score below 0.9.

Sequence of human Protein Kinase D2 (PKD2), PRKD2 (gene 25865) (Q9BZL6 whole entry, looked up): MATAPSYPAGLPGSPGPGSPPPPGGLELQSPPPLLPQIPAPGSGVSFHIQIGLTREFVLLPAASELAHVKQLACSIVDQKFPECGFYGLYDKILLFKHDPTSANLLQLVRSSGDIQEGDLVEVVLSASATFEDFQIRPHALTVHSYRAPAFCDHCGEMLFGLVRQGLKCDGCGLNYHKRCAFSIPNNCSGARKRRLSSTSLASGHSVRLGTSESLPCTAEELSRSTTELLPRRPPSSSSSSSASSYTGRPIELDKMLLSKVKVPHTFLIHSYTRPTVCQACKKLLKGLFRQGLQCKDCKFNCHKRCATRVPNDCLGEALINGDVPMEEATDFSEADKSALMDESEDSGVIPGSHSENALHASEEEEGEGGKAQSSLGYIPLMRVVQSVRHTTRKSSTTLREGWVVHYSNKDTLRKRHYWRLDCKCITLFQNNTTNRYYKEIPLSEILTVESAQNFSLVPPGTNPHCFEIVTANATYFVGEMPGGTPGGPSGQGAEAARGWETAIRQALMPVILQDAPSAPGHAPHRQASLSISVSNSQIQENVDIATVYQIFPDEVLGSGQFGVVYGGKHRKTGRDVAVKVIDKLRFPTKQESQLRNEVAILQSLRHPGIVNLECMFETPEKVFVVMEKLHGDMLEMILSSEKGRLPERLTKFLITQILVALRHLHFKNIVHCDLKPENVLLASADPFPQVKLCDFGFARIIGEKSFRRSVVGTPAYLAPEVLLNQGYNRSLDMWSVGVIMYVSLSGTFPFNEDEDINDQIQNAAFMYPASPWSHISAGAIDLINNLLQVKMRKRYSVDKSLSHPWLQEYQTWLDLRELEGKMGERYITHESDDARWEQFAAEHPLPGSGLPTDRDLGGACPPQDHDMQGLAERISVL

`Oc1ccc(C(c2ccc(O)cc2)C(Cl)(Cl)Cl)cc1`: the result was inactive.
On to `N#CSCSc1nc2ccccc2s1`, for which the result was inactive.
